A short description of test [1]: qHTS assay to identify small molecule antagonists of the vitamin D receptor (VDR) signaling pathway - cell viability counter screen (AID 743225). Note: nearly all actives have a fitted effect of over 50% in size. The essentials:
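Viability counter screen run in the same wells as the beta-lactamase reporter assay: HEK 293T VDR-UAS-bla cells, 16 h compound exposure at 37C with 3 nM (final) 1-alpha,25-dihydroxyvitamin D3. CellTiter-Glo luminescence, 30 min, room temperature.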

The nature of test [2]: qHTS assay to identify small molecule agonists of the NFkB signaling pathway (AID 1159509; active = well fitted curve in the direction sought with a large enough effect in the signal ratio in the repeat runs, not every such curve was filed as active; the % refers to the signal ratio; note: series mostly up to about 61 µM). The essentials: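 ME-180 NFkB-bla, 2,000 cells/well, overnight plating; cpd pinned in DMSO, 5 h 37 C; B/G FRET substrate 1.5 h RT; ex 405, em 460/530 nm.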
The nature of test [3]: qHTS assay to identify small molecule agonists of the NFkB signaling pathway - cell viability counter screen (AID 1159515; calls by dose curve; note: series mostly up to about 61 µM; nearly all actives have a fitted effect of over 55% in size). A digest of the protocol:
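NFkB-bla ME-180 cells, 2,000/well, were plated overnight at 37 C, 5% CO2, then exposed to compounds in DMSO for 5 hr. After the bla FRET read, CellTiter-Glo was added to the same wells; luminescence was read after 30 min at room temperature.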
(In general: In qHTS, concentration-response curves come from the screen itself.)

The nature of test [4]: qHTS assay to identify small molecule agonists of the endoplasmic reticulum stress response signaling pathway - cell viability counter screen (AID 1159517; calls by dose curve;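 note: HeLa cells carrying an ER stress response element beta-lactamase reporter; series mostly up to about 61 µM; nearly all actives have a fitted effect of over 50% in size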). A digest of the protocol: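 ESRE-bla HeLa cells, 1,500 per well, seeded overnight then treated with compounds for 5 hr at 37 C. After the beta-lactamase read, viability in the same wells is measured by CellTiter-Glo luminescence after 30 min at room temperature.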

The nature of test [5]: qHTS assay to identify small molecule antagonists of the retinoid-related orphan receptor gamma (ROR-gamma) signaling pathway - cell viability counter screen (AID 1159520). Note: nearly all actives have a fitted effect of over 50% in size. The essentials:
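Tet-on ROR gamma CHO cells were given compounds for 2 hr, then doxycycline hyclate at 1 uM final, and incubated 16 hr at 37 C. Viability was measured as ATP content by CellTiter-Glo luminescence.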

The target in test [6] is Nuclear receptor ROR-gamma (Homo sapiens) (UniProt P51449). Kind of test: qHTS assay to identify small molecule antagonists of the retinoid-related orphan receptor gamma (ROR-gamma) signaling pathway (AID 1159521; note: top concentration of the series differs between compounds; nearly all actives have a fitted effect of over 50% in size). The essentials: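 Luminescence readout (ONE-Glo, 30 min RT) after 16 h doxycycline induction; loss of signal scored as antagonism. CHO cells with TET-inducible RORγ and RORE-LUC reporter; compounds added 2 h before 1 uM final doxycycline.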

Test [7] can be described thus: qHTS assay to identify small molecule agonists of the AP-1 signaling pathway - cell viability counter screen (AID 1159525; calls by dose curve; note: nearly all actives have a fitted effect of over 55% in size). A digest of the protocol:
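AP-1-bla ME-180 cells in Opti-MEM with 0.5% dialyzed FBS, compound exposure 5 h at 37 C in 15-point titration. Viability read in the same wells as ATP content by CellTiter-Glo luminescence, normalised to tetra-n-octylammonium bromide and DMSO controls.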

The nature of test [8]: qHTS assay to identify small molecule agonists of the AP-1 signaling pathway (AID 1159526; calls by dose curve).
Test [9] has as its target Retinoic acid receptor RXR-alpha (Homo sapiens) (UniProt P19793). Kind of test: qHTS assay to identify small molecule agonists of the RXR signaling pathway (AID 1159527; calls by dose curve; note: nearly all actives have a fitted effect of over 35% in size; note: potency is the fitted concentration of half-maximal effect). A digest of the protocol: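 Agonist mode; 9-cis retinoic acid positive control. HEK 293T UAS-bla reporter cells, 2% charcoal-stripped FBS, 16 hr compound exposure at 37 C/5% CO2. LiveBLAzer B/G FRET substrate 2 hr RT; ex 405, em 460/530 nm.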

The nature of test [10]: qHTS assay to identify small molecule agonists of the RXR signaling pathway - cell viability counter screen (AID 1159529). A digest of the protocol: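 Luminescence from CellTiter-Glo (30 min, RT) measured viability in the same wells as the beta-lactamase reporter readout. Cells: GeneBLAzer RXR-alpha HEK 293T, 2% charcoal-stripped FBS. Compound exposure 16 hr, 37 C.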
The nature of test [11]: qHTS assay to identify small molecule antagonists of the retinoid acid receptor (RAR) signaling pathway - cell viability counter screen (AID 1159551). Note: nearly all actives have a fitted effect of over 35% in size. A digest of the protocol:
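C3RL4 cells were seeded overnight at 37 C, then treated with compounds plus 1 uM (final) retinol for 6 h at 37 C. Viability was read as ATP by CellTiter-Glo luminescence after 30 min at room temperature.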

Test [12] can be described thus: qHTS assay to identify small molecule antagonists of the estrogen related receptor (ERR) signaling pathway - cell viability counter screen (AID 1224818).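 Note: series mostly up to about 46 µM; viability measured after 17.5 h of compound exposure.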 The essentials: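 ERR reporter cells plated 6 h at 37 C/5% CO2, then compounds in DMSO pin-transferred and incubated 17.5 h at 37 C. Viability read as CellTiter-Fluor fluorescence after 30 min at 37 C.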
Test [13] in a line: qHTS assay to identify small molecule antagonists of the estrogen related receptor signaling pathway with the pleiotropic PPARgamma coactivator (PGC) cell viability counter screen (AID 1224822; note: series mostly up to about 46 µM). A digest of the protocol:
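PGC/ERR cells were seeded at 2,000 cells/well, rested 6 h at 37 C/5% CO2, then given compounds in DMSO by pin tool and incubated 17.5 h at 37 C. Viability came from CellTiter-Fluor fluorescence after 30 min.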

A short description of test [14]: qHTS assay to identify small molecule antagonists of the retinoic acid receptor (RAR) signaling pathway (AID 1159552; note: nearly all actives have a fitted effect of over 50% in size). A digest of the protocol:
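Luminescence from a RARE luciferase reporter in C3RL4 cells served as read-out. Cells received compounds together with 1 uM final retinol and incubated 6 hr at 37 C before detection reagent was added for 30 min at room temperature.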

Test [15] can be described thus: qHTS assay to identify small molecule agonists of the retinoic acid receptor (RAR) signaling pathway (AID 1159553). The essentials:
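C3RL4 cells carrying a RARE luciferase reporter were plated overnight at 37 C, then exposed to compounds in DMSO for 6 hr at 37 C and 5% CO2. Luminescence was read 30 min after luciferase reagent addition at room temperature.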

A short description of test [16]: qHTS assay to identify small molecule antagonists of the estrogen related receptor (ERR) signaling pathway (AID 1224819). A digest of the protocol:
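ERR reporter cells were plated at 2,000 cells/well and left 6 h at 37 C/5% CO2 before pin-tool transfer of compounds in DMSO. After 18 h at 37 C, One-Glo was added and luminescence was read 30 min later at room temperature.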

Test [17] can be described thus: qHTS assay to identify small molecule agonists of the estrogen related receptor (ERR) signaling pathway (AID 1224820). A digest of the protocol:
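Cells: ERR line from NTP, 2,000/well. Pre-incubation 6 h, 37 C/5% CO2. Compound (DMSO) pin transfer, 18 h 37 C. One-Glo, 30 min RT, luminescence.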

Test [18] concerns estrogen-related receptor alpha (ERRalpha) with PGC-1alpha coactivator, human. The test can be described thus: qHTS assay to identify small molecule antagonists of the estrogen related receptor signaling pathway with the pleiotropic PPARgamma coactivator (PGC) (AID 1224821; calls by dose curve). The essentials:
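Luminescent read-out (One-Glo, 30 min at room temperature) following 18 h treatment of PGC/ERR cells at 37 C with compounds delivered in DMSO. Cells had settled 6 h at 37 C/5% CO2 before dosing.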

Test [19] can be described thus: qHTS assay to identify small molecule agonists of the vitamin D receptor (VDR) signaling pathway - cell viability counter screen (AID 743224). A digest of the protocol:
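VDR-bla cells were preincubated 4 h at 37C/5% CO2, then exposed to compounds for 16 h. After the 2 h room-temperature bla FRET read, CellTiter-Glo was added to the same wells and luminescence read after 30 min.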

Records with an inconclusive call do not appear. Values without a mark were called inactive. Active and inactive are the calls of the source. Unless noted, calls come from the whole dose curve; as a rule, active = well fitted curve in the direction sought with a large enough effect in the repeat runs; inconclusive = weak or mixed curves; inactive = no such curve, though single readings can be large; an effect the other way counts as inactive or inconclusive.

Retinoic acid receptor RXR-alpha (Homo sapiens), sequence (P19793 whole entry, looked up): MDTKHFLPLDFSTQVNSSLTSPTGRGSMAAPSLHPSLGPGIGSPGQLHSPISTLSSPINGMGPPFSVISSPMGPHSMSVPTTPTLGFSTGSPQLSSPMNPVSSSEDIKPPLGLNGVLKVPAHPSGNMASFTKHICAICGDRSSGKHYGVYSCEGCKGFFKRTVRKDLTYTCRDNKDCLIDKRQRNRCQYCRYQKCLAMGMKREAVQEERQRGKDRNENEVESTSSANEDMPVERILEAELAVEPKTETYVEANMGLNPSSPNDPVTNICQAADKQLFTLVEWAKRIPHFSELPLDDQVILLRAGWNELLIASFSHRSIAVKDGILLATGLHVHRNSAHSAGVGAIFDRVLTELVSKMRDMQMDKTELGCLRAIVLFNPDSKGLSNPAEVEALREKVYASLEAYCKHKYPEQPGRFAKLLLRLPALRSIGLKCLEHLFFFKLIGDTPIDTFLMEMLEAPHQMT

As to `CC(=O)C(C)=O`, the Potency entry in test [1], in [3], in [4], in test [5], in [6] and in [7] was “inactive” in each case. In addition, the Potency result in test [9], in test [10] and in [11] was “inactive” throughout. Moreover, the compound was classed as inactive in [2], in test [8], in test [12] and in test [13].
Consider `CCCCC[C@H](O)/C=C/[C@H]1[C@H](O)CC(=O)[C@@H]1C/C=C\CCCC(=O)O`, for which the Potency result in test [1], in test [3], in test [4], in [5], in test [6] and in test [7] was “inactive” throughout. The Potency result in test [10] and in test [11] was “inactive” in each case. Besides, the compound was called inactive in test [2] and in test [8].
For the compound `CCN(CC)c1cccc(O)c1`, the Potency entry in test [1], in test [3], in test [4], in test [5], in test [6] and in [7] was “inactive” throughout. In addition, the Potency entry in test [9], in [10], in [14] and in test [15] was “inactive” throughout. Moreover, the result in test [2] and in test [8] was inactive.
As for `CC(CCc1ccc(O)cc1)NCCc1ccc(O)c(O)c1` (configuration not stated), the Potency result in test [1], in test [3], in test [4], in test [5], in test [6] and in test [7] was “inactive” in each case. Further, the Potency entry in test [9], in test [10], in test [11], in test [16] and in [18] was “inactive” in each case. The compound was called inactive in test [2], in test [8], in test [12], in test [17] and in [13].
In the case of `CCCCC(CC)COS(=O)(=O)O` (configuration not stated), the Potency result in test [1], in [3], in [4], in [5], in [6] and in test [7] was “inactive” throughout. For the same compound, the Potency result in test [9], in test [10] and in [14] was “inactive” throughout. The result in test [2] and in test [8] was inactive.
`CC(=O)c1ccc[nH]1`: the Potency entry in test [19], in test [1], in test [3], in [4], in [5] and in test [6] was “inactive” each time. Besides, the Potency entry in test [7], in [10], in test [11], in test [14] and in test [15] was “inactive” each time. In addition, the result in test [2] and in test [8] was inactive.
As for `CCO[Si](C)(CCCOCC1CO1)OCC` (configuration not stated), the Potency result in [19], in test [1], in test [3], in test [4], in test [5] and in test [6] was “inactive” throughout. Also, the Potency result in [7], in [9], in [10], in test [14] and in [15] was “inactive” in each case. Besides, the compound was classed as inactive in test [2] and in [8].
For the compound `CC(=O)OCCC(C)CC(C)(C)C` (configuration not stated), the Potency entry in test [1], in [3], in [4], in test [5], in [6] and in test [7] was “inactive” throughout. The Potency entry in [10] and in test [11] was “inactive” in each case. Moreover, the result in [2] and in [8] was inactive. The Potency in test [9] is 11 µM (active).
Take `CC(C)c1ccc(C(=O)N=C(N)N)cc1S(C)(=O)=O`: the Potency entry in [19], in [1], in [3], in [4], in test [5] and in test [6] was “inactive” each time. For the same compound, the Potency result in test [7], in test [10], in test [11] and in test [14] was “inactive” throughout. Moreover, the outcome in test [2] and in [8] was inactive.
As for `CC(C)(C)CCCCCCOC(=O)c1ccccc1C(=O)OCCCCCCC(C)(C)C`, the Potency result in test [19], in test [1], in test [3], in test [4], in test [5] and in test [6] was “inactive” each time. In addition, the Potency result in [7], in [10] and in test [11] was “inactive” in each case. For the same compound, the call in [2] and in test [8] was inactive.
As to `CCCCCc1ccco1`, the call in test [2] and in [8] was inactive. In addition, the Potency result in test [3], in test [4], in test [5], in test [6], in [7] and in [10] was “inactive” each time. Further, the Potency entry in test [11] and in test [15] was “inactive” throughout.

The record behind these values is PubChem BioAssay (Tox21).
